Results reported in PubChem BioAssay (EPA / NIEHS).
Records with an inconclusive call do not appear. Activity calls are given as the source filed them. The calls were made as follows: active = hit-call score of the fitted dose curve at least 0.9, where 1 is the maximum; inconclusive = response in the unintended direction; inactive = score below 0.9.

Test: Tanguay_ZF_120hpf_CIRC_legacy: (Legacy) Oregon State University Tanguay Lab 120 Hour Post-fertilization zebrafish Assay for Circulatory Malformation (AID 2283651)
Experimental: Tanguay_ZF_120hpf_legacy is a whole embryo, multiplexed endpoint assay using zebrafish larvae exposed for 120 hours post fertilization on a 96-well plate.Tanguay_ZF_120hpf_CIRC_legacy is one of one assay component(s) measured or calculated from the Tanguay_ZF_120hpf_legacy assay. It is designed to make measurements of zebrafish development as detected with brightfield microscopy of developing zebrafish embryos.Data from the assay component Tanguay_ZF_120hpf_CIRC_legacy was analyzed into 1 assay endpoints. This assay endpoint, Tanguay_ZF_120hpf_CIRC_legacy, was analyzed in the positive analysis fitting direction relative to DMSO as the negative control and baseline of activity. Using a type of morphology reporter, gain-of-signal activity can be used to understand changes in developmentals as they relate to the whole embryo. To generalize the intended target to other relatable targets, this assay endpoint is annotated to the zebrafish development intended target family, where the subfamily is angiogenesis.
Zebrafish husbandry: Tropical 5D wild-type adult zebrafish were housed in at an approximate density of 1000 per 100 gallon tank at the Sinnhuber Aquatic Research Laboratory, Oregon State University, Corvallis, OR. Each tank was kept at standard laboratory conditions of 28C on a 14-h light/10-h dark photoperiod in fish water consisting of reverse osmosis water supplemented with a commercially available salt (Instant Ocean). Spawning funnels were placed into the tanks the night prior, and embryos were collected and staged. To increase bioavailability, the chorion was enzymatically removed using pronase (63.6mg/ml, >/= 3.5U/mg, Sigma-Aldrich: P5147) at 4 hours post fertilization (hpf) using a custom automated dechorionator.Chemical exposures: Six hpf dechorionated embryos were placed 1 embryo per well in a 96-well plate prefilled with 90 ul of EM using automated embryo placement systems (AEPS). Ten microliters of each row of dilution plate 2 was added to 2 exposure plates. The final DMSO concentration used was 0.64% (vol/vol). Thirty-two embryos were also exposed to 5uM trimethyltin chloride (positive control). Plates were sealed to prevent evaporation and foil covered to reduce light exposure and kept in a 28C incubator. Embryos were statically exposed until 120 hpf. At 24 hpf, embryos were assessed for photomotor response using a custom photomotor response analysis tool (PRAT) and for developmental toxicity endpoints (MO24: mortality at 24 hpf, DP: developmental progression, SM: spontaneous movement, and NC: notochord distortion). At 120 hpf, locomotor activity was measured using Viewpoint Zebralab and assessed for 18 endpoints. Zebrafish acquisition and analysis program (ZAAP), a custom program designed to inventory, acquire, and manage zebrafish data, was used to collect developmental endpoints as either present or absent (i.e., binary responses were recorded). If mortality occurred for an embryo (at either 24 or 120 hpf), the non-mortality endpoints were not measured.
In the case of `COc1ccc(C(=CC(=O)N2CCOCC2)c2ccc(Cl)cc2)cc1OC`, the outcome is reported as “inactive”. With `CCc1cnc(C2=NC(C)(C(C)C)C(=O)N2)c(C(=O)O)c1` (stereo not given) the outcome was “inactive”. In the case of `CN1COCN(Cc2cnc(Cl)s2)C1=N[N+](=O)[O-]`, the outcome is reported as “inactive”. In the case of `CC1(C(=O)Nc2ccc(O)c(Cl)c2Cl)CCCCC1`, the outcome is reported as “inactive”. For `CC(=NC#N)N(C)Cc1ccc(Cl)nc1`, the outcome was “inactive”. For `C#CC(C)(C)NC(=O)c1cc(Cl)cc(Cl)c1`, the outcome was “inactive”. With `CC[C@H](C)[C@H]1O[C@]2(C=C[C@@H]1C)C[C@@H]1C[C@@H](C/C=C(\C)[C@@H](O[C@H]3C[C@H](OC)[C@@H](O[C@H]4C[C@H](OC)[C@@H](NC)[C@H](C)O4)[C@H](C)O3)[C@@H](C)/C=C/C=C3\CO[C@@H]4[C@H](O)C(C)=C[C@@H](C(=O)O1)[C@]34O)O2` the outcome was “inactive”. With `CCCSP(=O)(OCC)SCCC` the outcome was “inactive”. For `CNc1cnn(-c2cccc(C(F)(F)F)c2)c(=O)c1Cl`, the outcome was “inactive”. In the case of `CCOC(=O)COc1cc(-c2nn(C)c(OC(F)F)c2Cl)c(F)cc1Cl`, the outcome is reported as “inactive”. In the case of `CCc1cccc(C)c1N(C(=O)CCl)C(C)COC` (stereo not given), the outcome is reported as “inactive”. In the case of `CON=C(C(=O)OC)c1ccccc1CON=C(C)c1cccc(C(F)(F)F)c1`, the outcome is reported as “inactive”. In the case of `C[Si](Cn1cncn1)(c1ccc(F)cc1)c1ccc(F)cc1`, the outcome is reported as “inactive”. For `CCC(=O)Nc1ccc(Cl)c(Cl)c1`, the outcome was “inactive”. In the case of `COP(=O)(OC)OC(Br)C(Cl)(Cl)Br` (stereo not given), the outcome is reported as “inactive”. In the case of `COc1cccc(C(=O)NN(C(=O)c2cc(C)cc(C)c2)C(C)(C)C)c1C`, the outcome is reported as “inactive”. For `CCOP(=O)(NC(C)C)Oc1ccc(SC)c(C)c1` (stereo not given), the outcome was “inactive”. In the case of `CC(C)[C@H](C(=O)O[C@H](C#N)c1cccc(Oc2ccccc2)c1)c1ccc(Cl)cc1`, the outcome is reported as “inactive”. In the case of `CC(C1CC1)C(O)(Cn1cncn1)c1ccc(Cl)cc1` (stereo not given), the outcome is reported as “inactive”. With `FC(F)C(F)(F)OCC(Cn1cncn1)c1ccc(Cl)cc1Cl` (stereo not given) the AC50 was 17.2 µM (active). For `CSC1=N[C@@](C)(c2ccccc2)C(=O)N1Nc1ccccc1`, the outcome was “inactive”. In the case of `O=C(O)c1cc(Oc2ccc(C(F)(F)F)cc2Cl)ccc1[N+](=O)[O-]`, the outcome is reported as “inactive”. For `COP(=O)(OC)C(O)C(Cl)(Cl)Cl` (stereo not given), the outcome was “inactive”. With `Cc1nn(-c2cc(NS(C)(=O)=O)c(Cl)cc2Cl)c(=O)n1C(F)F` the outcome was “inactive”. For `CCOP(=S)(OCC)Oc1ccc2c(C)c(Cl)c(=O)oc2c1`, the outcome was “inactive”. For `COc1cc(OC)nc(Sc2cccc(Cl)c2C(=O)O)n1`, the outcome was “inactive”. With `Nc1c(Cl)cc([N+](=O)[O-])cc1Cl` the outcome was “inactive”. In the case of `O=[N+]([O-])c1cc(C(F)(F)F)c(Cl)c([N+](=O)[O-])c1Nc1ncc(C(F)(F)F)cc1Cl`, the outcome is reported as “inactive”. In the case of `CCCCN(CC)c1c([N+](=O)[O-])cc(C(F)(F)F)cc1[N+](=O)[O-]`, the outcome is reported as “inactive”. For `CNC(=O)ON=C(C)SC`, the outcome was “inactive”. In the case of `CCOC(=O)CC(SP(=O)(OC)OC)C(=O)OCC` (stereo not given), the outcome is reported as “inactive”. With `CCOP(=S)(OCC)Oc1cc(C)nc(C(C)C)n1` the outcome was “inactive”. For `CCCCOC(=O)c1ccccc1C(=O)O`, the outcome was “inactive”. With `CC(C)=CC1C(C(=O)OCN2C(=O)C3=C(CCCC3)C2=O)C1(C)C` (stereo not given) the outcome was “inactive”. In the case of `CCNc1nc(Cl)nc(NC(C)(C)C#N)n1`, the outcome is reported as “inactive”. For `CCOP(=O)(SC(C)CC)N1CCSC1=O` (stereo not given), the outcome was “inactive”. For `Cc1ccn2nc(S(=O)(=O)Nc3c(F)cccc3F)nc2n1`, the outcome was “inactive”. For `N#CSCSC#N`, the outcome was “inactive”. For `C[N+]1(C)CCCCC1`, the outcome was “inactive”. For `CC(Oc1cccc(Cl)c1)C(=O)O` (stereo not given), the outcome was “inactive”.
